Measurements from PubChem BioAssay (NCI).
The panel holds about 79,000 compounds, 15% with a hit somewhere; the sample as a whole holds those more often. Calls of active or inactive are those of the source. Rule as the data show it: active = growth inhibition above about 70%; inactive = the rest.

Experiments:
[1] = NCI Yeast Anticancer Drug Screen. Data for the mec2-1 strain (AID 157); conditions: S. cerevisiae mec2-1 strain, stronger effect = higher value
In short: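 Strain: mec2-1 (DNA repair/cell cycle alteration). Compound exposure, then growth measured; inhibition expressed relative to vehicle.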

[2] = NCI Yeast Anticancer Drug Screen. Data for the rad14 strain (AID 159);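 also: 0% = growth of vehicle-treated control cultures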; conditions: S. cerevisiae rad14 strain growth inhibition, stronger effect = higher value
In short: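 Vehicle-treated cultures served as the baseline for growth inhibition of a DNA repair-mutant yeast strain exposed to each compound.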

[3] = NCI Yeast Anticancer Drug Screen. Data for the sgs1 mgt1 strain (AID 161);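 also: 0% = growth of cultures given vehicle only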; conditions: S. cerevisiae sgs1 mgt1 strain, stronger effect = higher value
In short: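 Test agents were incubated with a DNA-repair-mutant yeast strain. Growth was then read and compared against vehicle-treated controls.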

[4] = NCI Yeast Anticancer Drug Screen. Data for the CLN2oe strain (AID 163);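 also: 0% = growth of vehicle-only control cultures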; conditions: S. cerevisiae CLN2oe strain, stronger effect = higher value
In short: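 Growth of a genetically modified yeast strain is measured after compound exposure and compared with cultures given vehicle alone.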

[5] = NCI Yeast Anticancer Drug Screen. Data for the cln2 rad14 strain (AID 165);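 also: 0% = growth equal to vehicle treated cultures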; conditions: S. cerevisiae cln2 rad14 strain, stronger effect = higher value
In short: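 Compounds are applied to the cln2 rad14 yeast strain, and growth is then compared with that of vehicle-treated cultures to give inhibition.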

[6] = NCI Yeast Anticancer Drug Screen. Data for the bub3 strain (AID 167); conditions: S. cerevisiae bub3 mutant strain, stronger effect = higher value
In short: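 Inhibition values come from growth of compound-treated mutant yeast normalised to vehicle-treated controls.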

[7] = NCI Yeast Anticancer Drug Screen. Data for the wt2 strain (AID 169);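 also: 0% = growth of vehicle-treated yeast cultures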; conditions: S. cerevisiae wt2 strain growth inhibition, stronger effect = higher value
In short: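 This strain belongs to a panel of yeast strains with defined genetic alterations in DNA damage repair or cell cycle control. Compounds are applied, and growth inhibition is measured against vehicle-treated cultures.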

[8] = NCI Yeast Anticancer Drug Screen. Data for the mlh1 strain (AID 171);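 also: 0% = growth of vehicle-treated control cultures of the same strain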; conditions: S. cerevisiae mlh1 strain growth inhibition, stronger effect = higher value
In short: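 Growth of the mutant yeast strain after compound exposure, expressed as inhibition relative to vehicle-only controls.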

[9] = NCI Yeast Anticancer Drug Screen. Data for the sgs1 strain (AID 173);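 also: 0% = growth of vehicle-only control cultures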; conditions: S. cerevisiae sgs1 mutant, stronger effect = higher value
In short: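 Growth of a yeast strain bearing a defined genetic alteration is measured after compound treatment. Inhibition is expressed relative to vehicle-only controls.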

[10] = NCI Yeast Anticancer Drug Screen. Data for the mlh1 rad18 strain (AID 175); conditions: S. cerevisiae mlh1 rad18 strain growth inhibition, stronger effect = higher value
In short: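 Read-out is yeast growth inhibition, calculated against vehicle-only controls. The compound was applied to a strain engineered with DNA damage repair alterations.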

[11] = NCI Yeast Anticancer Drug Screen. Data for the rad18 strain (AID 177); conditions: S. cerevisiae rad18 mutant growth inhibition, stronger effect = higher value
In short: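 Growth of the mutant yeast strain after compound exposure, normalised to vehicle-only cultures.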

[12] = NCI Yeast Anticancer Drug Screen. Data for the rad52 strain (AID 147);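 also: 0% = growth of vehicle-treated control cultures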; conditions: S. cerevisiae rad52 mutant growth inhibition, stronger effect = higher value
In short: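 Compounds are applied to a genetically defined yeast strain lacking normal DNA damage repair, and inhibition of growth is expressed relative to cultures given vehicle only.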

[13] = NCI Yeast Anticancer Drug Screen. Data for the wt1 strain (AID 149);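 also: 0% = growth of vehicle-treated wt1 cultures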; conditions: S. cerevisiae wt1 strain (SPY 50644) growth inhibition, stronger effect = higher value
In short: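 Vehicle-normalised growth inhibition; strain wt1; compound exposure.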

[14] = NCI Yeast Anticancer Drug Screen. Data for the rad50EPP+ strain (AID 151);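 also: 0% = growth of vehicle-treated control cultures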; conditions: S. cerevisiae rad50 mutant strain, stronger effect = higher value
In short: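 Compounds were applied to the rad50EPP+ yeast strain, which bears a defined DNA repair alteration, and growth inhibition was determined relative to vehicle-treated cultures.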

[15] = NCI Yeast Anticancer Drug Screen. Data for the mgt1 strain (AID 153); conditions: S. cerevisiae mgt1 mutant growth inhibition, stronger effect = higher value
In short: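 Strain: mgt1 yeast, one of a set carrying defined DNA damage repair or cell cycle control alterations. Compound-treated growth compared with vehicle.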

[16] = NCI Yeast Anticancer Drug Screen. Data for the rad50 strain (AID 155);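 also: 0% = growth of vehicle-only cultures of the same strain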; conditions: S. cerevisiae rad50 strain growth inhibition, stronger effect = higher value
In short: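 A DNA repair-deficient yeast mutant serves as the test organism; compound-induced growth inhibition is calculated against vehicle-treated cells.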

[17] = at 5.0 µM (retest, dose inferred, filed as 0.5)
[18] = at 50.0 µM (retest, dose inferred, filed as 5.0)

Measured: growth inhibition

COc1ccc2c3c1OC(C)C31CC(=O)CCC1CC2 (stereo unspecified)
inactive: [1]; [17] -15% | [1]; at 11.0 µM -3% | [1]; at 33.0 µM -3% | [1]; [18] 2% | [1]; at 50.0 µM 14.7% | [1]; at 100.0 µM -2% | [2]; at 1.2 µM -2% | [2]; at 3.7 µM 1% | [2]; at 11.0 µM 2% | [2]; at 33.0 µM 1% | [2]; at 100.0 µM 7% | [3]; [17] 14% | [3]; [18] 25% | [3]; at 50.0 µM 8.45% | [4]; at 1.2 µM -2% | [4]; at 3.7 µM -8% | [4]; at 11.0 µM 1% | [4]; at 33.0 µM -1% | [4]; at 100.0 µM 8% | [5]; [17] 14% | [5]; [18] 9% | [5]; at 50.0 µM 5.05% | [6]; at 1.2 µM -5% | [6]; at 3.7 µM -3% | [6]; [17] 8% | [6]; at 11.0 µM -5% | [6]; at 33.0 µM 0% | [6]; [18] 34% | [6]; at 50.0 µM 10.9% | [6]; at 100.0 µM 8% | [7]; at 1.2 µM -8% | [7]; at 3.7 µM -9% | [7]; at 11.0 µM -7% | [7]; at 33.0 µM -7% | [7]; at 100.0 µM -11% | [8]; at 1.2 µM -6% | [8]; at 3.7 µM -2% | [8]; at 11.0 µM -3% | [8]; at 33.0 µM -4% | [8]; at 100.0 µM 1% | [9]; at 1.2 µM -1% | [9]; at 3.7 µM -6% | [9]; at 11.0 µM -8% | [9]; at 33.0 µM 9% | [9]; at 100.0 µM 9% | [10]; [17] 12% | [10]; [18] 51% | [10]; at 50.0 µM -0.75% | [11]; at 1.2 µM -7% | [11]; at 3.7 µM -1% | [11]; at 11.0 µM 3% | [11]; at 33.0 µM 0% | [11]; at 100.0 µM 25%

O=C(O)c1cc2c(cc1S(=O)(=O)O)C1C(C3C2C2(Cl)C(Cl)=C(Cl)C3(Cl)C2(Cl)Cl)C2(Cl)C(Cl)=C(Cl)C1(Cl)C2(Cl)Cl (stereo unspecified)
inactive: [12]; at 1.2 µM 0% | [12]; at 3.7 µM 3% | [12]; at 11.0 µM 13% | [13]; at 1.2 µM 2% | [13]; at 3.7 µM 0% | [13]; at 11.0 µM 3% | [13]; at 33.0 µM 62% | [14]; at 1.2 µM 3% | [14]; at 3.7 µM -2% | [14]; at 11.0 µM -52% | [14]; at 33.0 µM -84% | [14]; at 100.0 µM 61% | [15]; at 1.2 µM 2% | [15]; at 3.7 µM -1% | [15]; at 11.0 µM 22% | [16]; at 1.2 µM 2% | [16]; at 3.7 µM 1% | [16]; [17] 17% | [16]; at 11.0 µM 9% | [16]; at 33.0 µM 63% | [1]; at 1.2 µM -3% | [1]; at 3.7 µM -2% | [1]; [17] 20% | [1]; at 11.0 µM 0% | [2]; at 1.2 µM 0% | [2]; at 3.7 µM 3% | [2]; at 11.0 µM 24% | [3]; [17] 37% | [4]; at 1.2 µM -4% | [4]; at 3.7 µM -5% | [4]; at 11.0 µM -11% | [4]; at 33.0 µM 51% | [5]; [17] 11% | [6]; at 1.2 µM -3% | [6]; at 3.7 µM -5% | [6]; [17] 2% | [6]; at 11.0 µM -11% | [7]; at 1.2 µM 1% | [7]; at 3.7 µM 0% | [7]; at 11.0 µM 12% | [8]; at 1.2 µM -2% | [8]; at 3.7 µM -2% | [8]; at 11.0 µM 11% | [9]; at 1.2 µM -4% | [9]; at 3.7 µM -1% | [9]; at 11.0 µM 21% | [10]; [17] 67% | [11]; at 1.2 µM -1% | [11]; at 3.7 µM -1% | [11]; at 11.0 µM -8%
active: [12]; at 33.0 µM 78% | [12]; at 100.0 µM 95% | [13]; at 100.0 µM 96% | [15]; at 33.0 µM 92% | [15]; at 100.0 µM 96% | [16]; [18] 96% | [16]; at 50.0 µM 96.2% | [16]; at 100.0 µM 90% | [1]; at 33.0 µM 85% | [1]; [18] 96% | [1]; at 50.0 µM 95.4% | [1]; at 100.0 µM 96% | [2]; at 33.0 µM 84% | [2]; at 100.0 µM 96% | [3]; [18] 97% | [3]; at 50.0 µM 94.4% | [4]; at 100.0 µM 88% | [5]; [18] 97% | [5]; at 50.0 µM 93.7% | [6]; at 33.0 µM 74% | [6]; [18] 98% | [6]; at 50.0 µM 94.8% | [6]; at 100.0 µM 94% | [7]; at 33.0 µM 90% | [7]; at 100.0 µM 96% | [8]; at 33.0 µM 95% | [8]; at 100.0 µM 97% | [9]; at 33.0 µM 92% | [9]; at 100.0 µM 96% | [10]; [18] 98% | [10]; at 50.0 µM 96.3% | [11]; at 33.0 µM 82% | [11]; at 100.0 µM 95%
